# CIT2 TOR yeast = alters CIT2-GFP fluorescence in TOR pathway yeast screen | S. cerevisiae CIT2-GFP strain, flow cytometry, 3 h; 100 means same as DMSO wells | GFP response vs DMSO, % at 10 µM | actives 0.065% (n = 320,000);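 active = GFP response relative to DMSO above a set limit, near the screen mean plus 3 SD, cut at about 150% in these data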;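 also: ratio of well median GFP fluorescence to mean of DMSO wells on the plate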
# AGP1 TOR yeast = modulators of TOR pathway AGP1-GFP in S. cerevisiae; S. cerevisiae AGP1-GFP multiplex flow cytometry, 3 h; GFP as percent of DMSO wells; GFP response vs DMSO, % at 10 µM; actives 0.02% (n = 320,000); AID 2066;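 active = GFP response relative to DMSO above a set limit, near screen average plus 3 SD, cut at about 150% in these data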;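 also: median GFP channel fluorescence of the gated AGP1 strain per well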
# RPL19A TOR yeast = yeast TOR pathway RPL19A-GFP modulation; S. cerevisiae RPL19A-GFP strain, flow cytometry, 3 h; active compounds read low; percent response vs DMSO, % at 10 µM; actives 0.3% (n = 330,000);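 active = percent response vs DMSO below 50%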;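 also: median channel GFP fluorescence of the barcoded RPL19A-GFP strain; ratio of sample median GFP to plate DMSO average so 100% = DMSO; lower means less RPL19A-GFP as with rapamycin TOR inhibition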
# MEP2 TOR yeast = alters MEP2-GFP fluorescence in TOR pathway yeast screen; S. cerevisiae MEP2-GFP strain, flow cytometry GFP, 3 h; 100% = DMSO control level; GFP response vs DMSO, % at 10 µM; actives 0.51% (n = 330,000);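 active = GFP response versus DMSO above a set limit, roughly screen mean plus 3 SD, cut at about 180% in these data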;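 also: median GFP fluorescence of the barcode-gated MEP2-GFP cells per well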
# LAP4 TOR yeast = yeast TOR pathway LAP4-GFP modulation; S. cerevisiae LAP4-GFP multiplex, flow cytometry GFP, 3 h; median GFP as percent of DMSO wells; GFP response vs DMSO, % at 10 µM; actives 0.34% (n = 320,000); AID 2023;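 active = GFP response vs DMSO above a set limit, about the screen mean plus 3 SD, cut at about 150% in these data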
# LAP4-GFP pick2 = reconfirmed LAP4-GFP TOR pathway modulator in yeast | shares compounds with LAP4 TOR yeast | S. cerevisiae LAP4-GFP strain, flow cytometry GFP, 3 h | GFP response vs DMSO, % at 10 µM | actives 20% (n = 590);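 active = GFP signal as percent of the solvent control above about 150%, meaning raised reporter expression, limit read from the data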;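 also: ratio of well median GFP fluorescence to plate DMSO mean so 100% = DMSO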
# MEP2 cherry2 = second confirmation of modulators of TOR reporter MEP2-GFP in yeast; shares compounds with LAP4 TOR yeast; actives 10% (n = 590); GFP response vs DMSO, % at 10 µM; AID 2622; S. cerevisiae MEP2-GFP strain, flow cytometry GFP, 3 h;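 active = GFP signal above 150% of the solvent control wells, that is a rise of more than half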;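 also: median channel GFP fluorescence of all gated yeast cells per well; ratio of median GFP to plate DMSO average so 100% = DMSO level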
# RPL19A-GFP pick2 = second confirmation of modulators of TOR reporter RPL19A-GFP in yeast; S. cerevisiae RPL19A-GFP strain, flow cytometry GFP, 3 h; active compounds read low; 100% means same as DMSO wells; AID 2623; shares compounds with LAP4 TOR yeast; GFP response vs DMSO, % at 10 µM; actives 3% (n = 590);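 active = under 65% GFP response relative to DMSO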;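 also: median GFP channel fluorescence per well over the all cells gate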
# CIT2 GFP CP2 = second confirmation of modulators of TOR reporter CIT2-GFP in yeast | actives 8% (n = 590) | GFP response vs DMSO, % at 10 µM | S. cerevisiae CIT2-GFP strain, flow cytometry GFP, 3 h; DMSO control wells read 100% | AID 2624 | shares compounds with LAP4 TOR yeast;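 active = GFP response vs DMSO above about 150%, limit read from the data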;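 also: median green fluorescence per well over all gated yeast cells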
# AGP1-GFP pick2 = second confirmation of modulators of TOR reporter AGP1-GFP in yeast | shares compounds with LAP4 TOR yeast | S. cerevisiae AGP1-GFP strain, flow cytometry GFP, 3 h | percent response vs DMSO, % at 10 µM | 590 tested, under 10 active | AID 2643;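 active = over 150 percent of DMSO response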;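 also: median GFP channel fluorescence over all cells without mother daughter split; sample median GFP divided by mean DMSO control so 100% equals DMSO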
# Yeast autofluor = yeast s288c autofluorescence artifact, counter-screen. 610 tested, under 10 active. shares compounds with LAP4 TOR yeast. fluorescence change (kMESF span) at 33 µM. S. cerevisiae s288c, 520 nm autofluorescence, flow cytometry, 3 h; active compounds read high; zero means same as solvent-only cells. AID 2757;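 active = fluorescence span over the dose series, or activity score, above about 33, limit read from the data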
# Yeast autofl DR = yeast s288c autofluorescence artifact in dose response | shares compounds with LAP4 TOR yeast | S. cerevisiae s288c parental, compound autofluorescence, flow cytometry, 3 h | fluorescence change (span) at 33 µM | 110 tested, under 10 active;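 active = fluorescence change span, or the activity score built from it, above 25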
# TORC1 bypass gr = compounds blocking wildtype yeast growth but not TORC1 bypass cells. 120 tested, under 10 active. S. cerevisiae BY4741 spot growth rating, 48-72 h; active compounds read low. growth rating (0-3) at 30 µM. AID 504456. shares compounds with LAP4 TOR yeast;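 active = growth rating at most 1 for wild type yeast while the TORC1 bypass strain still grows fully, rated 3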
# Starred values were filed as active, the others as inactive; nt = no result shown. In the library only some 0.93% were active in any assay of this set; here they are far more common.
SMILES,CIT2 TOR yeast,AGP1 TOR yeast,RPL19A TOR yeast,MEP2 TOR yeast,LAP4 TOR yeast,LAP4-GFP pick2,MEP2 cherry2,RPL19A-GFP pick2,CIT2 GFP CP2,AGP1-GFP pick2,others
CCCCN1C[C@H](Cc2ccccc2)[C@@H](CC(=O)NCc2ccc(OC)cc2)C1=O,101,102,88,141,159*,97,100,102,106,105,
CCn1c(COC(=O)CNC(=O)c2cc(OC)c(OC)c(OC)c2)nc2cc(S(=O)(=O)N(C)C)ccc21,84,96,89,96,102,nt,nt,nt,nt,nt,
CC(=O)c1cccc(S(=O)(=O)N2CCC(C(=O)O)(c3ccccc3)CC2)c1,100,105,102,103,94,nt,nt,nt,nt,nt,
COc1ccc(Nc2cc(C)nc3ccc(OC)cc23)cc1,100,97,100,102,89,nt,nt,nt,nt,nt,
CCOC(=O)C1=C(COC(=O)CNC(=O)c2ccc(C(C)(C)C)cc2)NC(=O)NC1C (stereo not given),92,104,97,99,102,nt,nt,nt,nt,nt,
Cc1cccc(NS(=O)(=O)c2ccc(C(=O)NCC(c3ccco3)N3CCCCC3)cc2)c1C (stereo not given),103,105,99,101,101,nt,nt,nt,nt,nt,
N#Cc1ccc(-c2nc3ccc(Br)cc3c(=O)n2O)cc1,80,87,85,96,131,nt,nt,nt,nt,nt,
COc1ccccc1N1CCN(S(=O)(=O)CCNC(=O)C2CCCCC2)CC1,99,97,98,100,97,nt,nt,nt,nt,nt,
CCOC(=O)/C(=C\c1cn(C)c2ccccc12)[N+](=O)[O-],57,59,80,98,207*,nt,nt,nt,nt,nt,Yeast autofluor=2.2
COC(=O)c1cc2n(n1)CCN(Cc1cccc(OC)c1)C2=O,96,103,105,104,92,nt,nt,nt,nt,nt,
CCOCCC(=O)Nc1nnc(CCc2ccccc2)s1,99,101,101,102,97,nt,nt,nt,nt,nt,
Cc1cccc(C(=O)NNC(=S)NC(=O)c2ccccc2)c1,105,111,109,100,155*,nt,nt,nt,nt,nt,Yeast autofluor=0.9
CCN(C(=O)CN1CCC(C(=O)OC)CC1)c1c(N)n(Cc2ccccc2)c(=O)[nH]c1=O,89,105,97,95,102,nt,nt,nt,nt,nt,
CC(NC(=O)c1cc(COc2c(F)cccc2F)on1)c1cnn(-c2ccccc2)c1 (stereo not given),98,98,104,100,98,nt,nt,nt,nt,nt,
Cc1cccc(OCCN2CSC(=S)N(C)C2)c1,83,103,84,99,160*,nt,nt,nt,nt,nt,Yeast autofluor=0.3
Cc1cc(C)c(NC(=O)COC(=O)C2=COCCO2)c(Cl)c1,88,102,103,101,100,nt,nt,nt,nt,nt,
Cc1cc(NC(=O)CSc2nnc(-c3ccccc3F)n2N)no1,103,98,96,99,nt,nt,nt,nt,nt,nt,
O=C(NCc1ccco1)C(=O)NCC1OCCN1C(=O)c1ccc(Cl)cc1 (stereo not given),98,95,57,165,97,102,105,100,101,99,
COc1ccc(N=Nc2ccc(O)c3ncccc23)cc1,102,98,96,116,215*,nt,nt,nt,nt,nt,Yeast autofluor=0.51
CCC(C)c1c(O)nc(SCC(=O)N2CCCCCC2)[nH]c1=O (stereo not given),103,92,99,108,86,nt,nt,nt,nt,nt,
C=CCN1CCN(C(=O)c2ccc3c(c2)OCO3)CC1,157*,109,100,108,96,104,103,97,100,103,
O=C(Nc1nc2ccc(F)cc2s1)c1ccccn1,106,102,90,103,178*,nt,nt,nt,nt,nt,Yeast autofluor=0.82
Cc1ccc(/C=C2/SC(=S)N(C3CCCCC3)C2=O)o1,88,81,93,92,158*,nt,nt,nt,nt,nt,Yeast autofluor=0.2
C=CCOc1ccc(/C(O)=C2/C(=O)C(=O)N(CCCN3CCOCC3)C2c2ccc(OC)cc2)cc1 (stereo not given),99,100,97,100,99,nt,nt,nt,nt,nt,
COc1cccc2c(=O)c(C(=O)NCc3cccs3)c[nH]c12,88,97,93,98,101,101,103,100,98,103,Yeast autofluor=0.5

# Compound activity deposited in PubChem by NMMLSC.
